High-throughput results: PubChem BioAssay, several laboratories
An excerpt weighted towards active compounds, which were near 3.1% of everything screened.
Bead autofluor = compound fluorescence in toxin protease inhibitor counterscreen | AID 624483 | compound autofluorescence counterscreen, microsphere flow cytometry; stronger effect = higher value | fluorescence intensity (no concentration beside the values) | 360,000 tested, 3.1% active; in the data active = fluorescence intensity above about 16000; inconclusive = no clear call, values can overlap the other calls
BoNT F protease = blocks Botulinum neurotoxin F light chain protease; Multiplex microsphere protease cleavage assay, flow cytometry; inhibition, % at 10 µM; 360,000 tested, 0.22% active; in the data active = inhibition above about 35%, passing the limit was not always enough; inconclusive = no clear call, values can overlap the other calls; also: plate controls were buffer without enzyme for full effect and enzyme alone for no effect
Anthrax LF inh2 = anthrax lethal factor protease inhibition | 360,000 tested, 0.12% active | P15917 | inhibition, % at 10 µM | multiplex microsphere protease cleavage assay, LF | AID 588501; also: plate controls were buffer without enzyme for full effect and enzyme alone for no effect
SSB-PriA inh = blocks PriA binding to SSB C-terminal tail; 430,000 tested, 0.6% active; inhibition, % at 33 µM; AlphaScreen SSBct-PriA binding, biotinylated peptide; in the data active = inhibition mostly above about 37%, no sharp cut-off; inactive = mostly below about 20%;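 also: plate controls were negative control peptide for no effect and reference peptide for full effect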
BoNT-A LC inh2 = inhibitors of Botulinum neurotoxin A light chain protease | multiplex microsphere protease substrate cleavage, flow cytometry | inhibition, % at 10 µM | 360,000 tested, 0.17% active; also: plate controls were buffer without enzyme for full effect and enzyme alone for no effect
* hit, by the source's call; ? = inconclusive; · = no result shown; ! = a repeat was not active. Rule as the data show it, unless noted: active = inhibition above about 30%; inconclusive = no clear call, values can overlap the other calls; inactive = below that.

SMILES	Bead autofluor	BoNT F protease	Anthrax LF inh2	SSB-PriA inh	BoNT-A LC inh2
CCOC(=O)CSc1nc(C)cc(C)n1	2533	-1	1	-11	0
O=C(CCc1csc(NC(=O)c2ccc[nH]c2=O)n1)Nc1ccc(F)c(F)c1	·	·	·	-8	·
c1ccc(-c2nnc3n2CCCC3)cc1	22320*	4	0	-2	2
Nc1nnc(-c2cc(Cl)ccc2Cl)o1	·	·	·	-16	·
COc1ccc(NC(=O)c2ccc(CN(c3cc(Cl)ccc3C)S(=O)(=O)c3ccccc3)cc2)cc1OC	20845*	-11	-4	2	-4
CCn1c(=O)cc(SCC(=O)NCCCN2CCC(C)CC2)c2ccccc21	2605	-1	1	6	0
FC(F)(F)c1cc(C(F)(F)F)c2ccc(N3CCN(c4ncccn4)CC3)nc2n1	23511*	-4	-6	-7	-4
O=C1CCCC(O)=C1N=Nc1c(Cl)cc(C(F)(F)F)cc1Cl	2889	?	83*	10	4
CCN1CCCc2cc(CCNC(=O)Nc3ccccc3)ccc21	·	·	·	63*	·
Cc1noc(C)c1S(=O)(=O)NCc1nn(C)c(=O)c2ccccc12	·	·	·	-13	·
Nc1nncn1C(=O)CCc1ccccc1	22172*	-4	-1	-9	?
Cc1ccc(NC(=O)Cn2nc(-c3ccccc3)c3sc(N4CCCC4)nc3c2=O)cc1Cl	·	·	·	14	·
O=C(CSCc1ccccc1)NCC#CCN1CCOCC1	·	·	·	-5	·
CS(=O)(=O)N1CCCC(C(=O)Nc2sc(-c3ccccc3)cc2C(N)=O)C1 (stereo not given)	·	·	·	3	·
CCOc1cc(C=NNC(=O)COc2ccccc2C)ccc1OC(=O)c1cccs1	·	·	·	-11	·
COc1cc(C(=O)OC2CSCC2NC(=O)c2ccccc2)cc(OC)c1OC (stereo not given)	2660	1	-1	-15	0
CN1CCN(c2ccc([N+](=O)[O-])cc2NC(=O)c2ccccc2)CC1	16981*	-3	-4	8	?
Cc1ccc(CNC(=O)c2ccc(S(=O)(=O)N3CCCCCC3)cc2)cc1	3339	1	3	·	0
Cc1ccc(N2CCN(CC3CC=CCC3)CC2)cc1 (stereo not given)	21210*	3	-2	14	2
Oc1ccccc1-c1nc2ccccc2nc1-c1ccccc1	5138	1	-4	24	0
O=C(CSc1nnc(CNC(=O)c2ccc(S(=O)(=O)N3CCCC3)cc2)n1-c1ccc(Br)cc1)Nc1cc(C(F)(F)F)ccc1Cl	·	·	·	-4	·
CCOC(=O)C1=C(N)n2c(s/c(=C/c3ccco3)c2=O)=C(C(=O)OC)C1c1ccco1 (stereo not given)	20070*	0	0	·	?
O=C(CSc1n[nH]c(-c2ccccc2)n1)Nc1ccccc1	·	·	·	46	·
CC(C)N(C(=O)Nc1ccc2nccnc2c1)C(C)C	3972	?	-5	79*	1
CCc1ccc(OCC2Cn3c(nc4c3c(=O)[nH]c(=O)n4C)O2)cc1 (stereo not given)	4085	?	-5	-5	1
SMILES	Bead autofluor	BoNT F protease	Anthrax LF inh2	SSB-PriA inh	BoNT-A LC inh2
CCOC(=O)N(c1ccccc1)P1(=S)OCC(C)O1 (stereo not given)	20958*	-3	0	-17	-1
Cc1ccc(-c2ccc(=O)n(CCNC(=O)Nc3ccc(F)c(Cl)c3)n2)cc1	·	·	·	-3	·
Cc1csc(NC(=O)C2CCC(C)(C(=O)O)C2(C)C)n1 (stereo not given)	20359*	-4	-1	-18	-3
COc1ccc(-n2cnc3cc(NS(=O)(=O)c4ccc(C)cc4)ccc32)cc1	5562	6	-8	·	0
CSc1nnc(-c2cc(C)on2)n1-c1ccccc1	2153	3	3	-6	0
COc1ccc(C)cc1NC(=O)C1CC(=O)OC12CCCCC2 (stereo not given)	22901*	-1	-1	-4	-1
COC(=O)C1=C(C)NC(C)=C(C(=O)OC)C1c1ccc(N(C)C)cc1	23084*	-2	0	11	?
CCOC(=O)CSc1nc2c(c(=O)[nH]c(=O)n2C)n1CCCc1ccccc1	22767*	-3	-2	-7	-2
CCCCNC(=O)COC(=O)c1c2c(nc3ccccc13)/C(=C/c1cccs1)CC2	6060	19	25	-17	39*
COc1ccc(CCNC(=O)CSc2nc(=O)n(Cc3ccco3)c3c2CCC3)cc1	·	·	·	3	·
CC(CC(=O)Nc1ccc2c(c1)OCO2)=NNC(=O)C(c1ccccc1)c1ccccc1	·	·	·	6	·
O=C(Nc1cccs1)NC1CCCC1	3254	1	-1	-2	0
Cc1cc(N2CCN(CCOc3cccc4ccccc34)CC2)n2nc(C(F)(F)F)nc2n1	·	·	·	5	·
COc1ccc(N(C[C@@H](O)CNCCC(=O)O)S(=O)(=O)c2ccc(C)cc2)cc1	·	·	·	0	·
O=C(N[C@H]1CCc2n[nH]c(=O)cc2C1)c1cc(C2CC2)[nH]n1	·	·	·	-15	·
NS(=O)(=O)c1ccc(CCNc2cnc3cc(S(=O)(=O)N4CCCCC4)ccc3n2)cc1	·	·	·	102*	·
